A selection: hits, their analogues and other compounds. The true share with any hit is near 2.5%.
UBC9 SUMO inh – inhibitors of human SUMOylation (UBC9); P63279; 0.36% of 290,000 active; inhibition, % at 35 µM; HTRF SUMOylation assay, SAE1/SAE2 + UBC9, in vitro; in the data active = inhibition above about 50%, passing the limit was not always enough
p97 inhibitor – inhibitors of human p97 ATPase. P55072. recombinant p97 ATPase, Kinase-Glo ATP luminescence, 3 h. inhibition, % at 8 µM. 0.42% of 220,000 active; in the data active = inhibition above about 15%
Target sequence (P55072 whole entry, looked up): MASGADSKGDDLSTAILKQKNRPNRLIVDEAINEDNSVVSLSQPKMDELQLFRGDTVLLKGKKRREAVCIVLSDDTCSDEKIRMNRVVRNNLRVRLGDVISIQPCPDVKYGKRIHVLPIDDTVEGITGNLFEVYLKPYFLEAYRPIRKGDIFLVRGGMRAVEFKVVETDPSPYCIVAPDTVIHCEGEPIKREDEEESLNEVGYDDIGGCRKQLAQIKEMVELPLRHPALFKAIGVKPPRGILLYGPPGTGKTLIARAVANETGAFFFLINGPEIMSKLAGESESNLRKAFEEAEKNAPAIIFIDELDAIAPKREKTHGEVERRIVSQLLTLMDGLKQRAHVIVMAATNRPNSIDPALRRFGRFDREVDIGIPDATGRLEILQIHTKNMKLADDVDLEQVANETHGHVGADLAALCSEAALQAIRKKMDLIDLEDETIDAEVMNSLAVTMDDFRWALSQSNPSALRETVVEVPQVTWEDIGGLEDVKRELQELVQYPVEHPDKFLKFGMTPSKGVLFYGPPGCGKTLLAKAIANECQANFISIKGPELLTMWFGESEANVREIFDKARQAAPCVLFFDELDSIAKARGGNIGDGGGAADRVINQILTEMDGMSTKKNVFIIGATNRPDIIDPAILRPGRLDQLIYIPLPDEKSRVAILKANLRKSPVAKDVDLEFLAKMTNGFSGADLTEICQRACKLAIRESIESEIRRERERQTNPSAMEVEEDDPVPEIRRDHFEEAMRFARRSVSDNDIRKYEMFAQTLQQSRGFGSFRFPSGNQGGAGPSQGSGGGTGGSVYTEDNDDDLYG
G6PDH counter – counter-screen for G6PDH assay hits: L. mesenteroides G6PDH inhibition | 0.12% of 200,000 active | inhibition, % at 5 µM | Purified L. mesenteroides G6PDH, diaphorase/resazurin coupled fluorescence, 45 min; in the data active = inhibition above about 50%
PfM18AAP inh – PfM18AAP enzyme inhibition. recombinant PfM18AAP, H-Glu-NHMec fluorogenic cleavage. inhibition, % at 7.35 µM. 1.2% of 290,000 active. AID 1822;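 active = inhibition above the campaign mean inhibition over all tested compounds plus 3 SD, cut at about 28% in these data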
PHOSPHO1 inh – PHOSPHO1 (human) inhibition; Q8TCT1; recombinant PHOSPHO1, absorbance phosphatase assay; inhibition, % at 13.3 µM; 1.1% of 290,000 active; in the data active = inhibition above about 60%
HDAC3 inh – inhibitors of human histone deacetylase 3; O15379; 0.15% of 320,000 active; recombinant HDAC3, fluorogenic peptide/trypsin coupled, fluorescence; inhibition, % at 8.3 µM; in the data active = inhibition above about 26%, passing the limit was not always enough
Hits are given with their value; – = inactive; · = no result shown.

SMILES | UBC9 SUMO inh | p97 inhibitor | G6PDH counter | PfM18AAP inh | PHOSPHO1 inh | HDAC3 inh
CCOC(=O)c1nn(-c2ccc(F)cc2)c(=O)c2c(N)scc12 | – | – | 51 | – | – | –
CC(C)CC(COCc1ccc(C(F)(F)F)cc1)N1CCN(C(=O)c2ccc(C(F)(F)F)cc2)CCC1=O (configuration not stated) | – | – | – | – | – | 39
CCc1cc(=O)oc2c(C)c(OC(C)C(=O)NCCCN3CCOCC3)ccc12 (configuration not stated) | – | · | · | – | – | –
CCOc1ccc(Cl)cc1S(=O)(=O)N1CCC(C(=O)NCc2ccco2)CC1 | – | · | · | – | – | –
CNC(=O)C(Sc1nc(C)nc2c1oc1ccccc12)C(C)=O (configuration not stated) | – | – | – | – | 88 | –
CCOc1cc(C(c2c(C)[nH][nH]c2=O)c2c(C)[nH][nH]c2=O)cc(Cl)c1O | – | · | · | 31.6 | – | –
O=C(N/N=C/C=C\c1ccc([N+](=O)[O-])cc1)c1cccnc1 | – | – | · | – | – | –
Cc1c(Br)c(O)c(Br)c(O)c1/C=N/n1c(-c2ccccc2)n[nH]c1=S | – | · | · | 29 | – | –
N=c1c(S(=O)(=O)c2ccc(Cl)cc2)cc2c(=O)n3ccccc3nc2n1C1CCCC1 | – | · | · | – | – | –
COc1ccc(-c2n[nH]c(=S)n2Cc2ccco2)cc1 | – | – | – | – | 102 | –
Cc1nc2cc(NC(=O)N3CCN(c4ccccn4)CC3)ccc2o1 | – | – | – | – | – | –
CCOC(=O)c1c(C)[nH]c(C2=NNC(=NC3CC3)SC2)c1C | – | – | – | 44 | – | –
O=c1[nH]c(=S)[nH]c2c1C(c1ccc(Br)cc1)c1c([nH]c(=S)[nH]c1=O)O2 | 80 | · | · | – | – | –
CCOC(=O)c1c(C)[nH]c(C)c1C(=O)CSc1nnc(-c2ccncc2)n1C | – | – | – | – | 81 | –
COc1ccc(CN2C(=O)Cc3c2nc(N)c2c(N)nc(N4CCOCC4)c(C#N)c32)cc1 | 101 | – | · | – | – | –
Cc1cc(Cl)ccc1-n1c(-c2cccnc2)n[nH]c1=S | – | – | · | – | 78.2 | –
COc1ccc(C(=O)Nc2ccc(NC(=O)c3cc(OC)c(OC)c(OC)c3)cn2)cc1 | – | · | · | – | – | –
Cc1ccc(NC(=O)CN2CCOCC2)cc1 | – | · | · | – | – | –
O=C(OC(c1ccc(NS(=O)(=O)c2ccccc2)cc1)(C(F)(F)F)C(F)(F)F)c1ccccc1 | – | – | – | – | – | 34
COc1ccc(C(=O)NC(=S)SCC(=O)O)cc1 | – | – | · | – | – | –
COc1ccc(S(=O)(=O)n2nc(OC(=O)c3ccc(C)cc3)cc2N)cc1 | – | – | – | – | – | 61
COc1ccc(Cl)c2sc(N3CCN(C(C)=O)CC3)nc12 | – | · | · | – | – | –
Oc1c(CN2CCOCC2)ccc2ccccc12 | – | – | 60 | – | – | ·
Nc1nnc(COc2ccc(Br)cc2Br)s1 | – | – | – | – | – | –
CCCn1c(CNc2ccccc2O)nc2ccccc21 | – | – | 62 | – | – | –
SMILES | UBC9 SUMO inh | p97 inhibitor | G6PDH counter | PfM18AAP inh | PHOSPHO1 inh | HDAC3 inh
CCOc1ccc(NC(=O)NCc2ccco2)cc1 | – | – | – | – | 67 | –
C=CC[C@@H](CC(=O)NCCO)C(=O)N[C@@H](COC(=O)[C@@H](CC=C)Cc1ccc(F)cc1)Cc1c[nH]c2ccccc12 | · | · | · | · | · | 26
COc1ccc(Oc2coc3c(CN(C)C)c(O)ccc3c2=O)cc1 | – | – | – | – | – | –
Cc1ccc(S(=O)(=O)N2CCOCC2)cc1C(=O)O | – | – | – | – | – | –
COc1ccc(OCc2n[nH]c(=S)n2Cc2ccco2)cc1 | – | – | – | – | – | –
CC(C)(C)c1nc(S(=O)(=O)c2ccc(Cl)cc2)c(N2CCOCC2)o1 | – | – | – | – | 62.7 | –
S=c1[nH]nc(-c2ccc(Cl)cc2)n1-c1ccc(Cl)cc1 | – | · | · | – | – | –
COc1ccc(S(=O)(=O)N2CCCOC2CNC(=O)C(=O)NCCCn2ccnc2)cc1 (configuration not stated) | – | – | – | – | 61 | –
O=C(NNS(=O)(=O)c1ccc(Br)cc1)c1csnn1 | – | – | – | 30.3 | – | ·
CCc1nnc(NC(=O)COC(=O)CN2C(=O)c3ccccc3C2=O)s1 | – | – | – | – | – | –
CC(C)(C)NC(=O)CN(C(=O)CCC(=O)Nc1nccs1)c1cccc(C(F)(F)F)c1 | – | · | · | – | 60 | –
O=C(Oc1ccc(Cl)cc1N1C(=O)CCC1=O)c1ccco1 | – | – | – | – | – | 34
CCOc1cc2c(C#N)c(N3CCOCC3)nc(N)c2c(N)n1 | 97 | · | – | · | – | –
COc1ccc(-c2ccc(NC(=O)c3ccc(Br)o3)cc2)nn1 | · | · | · | · | · | –
Cc1ccc(N2C(=O)N(CC(=O)Nc3ccc([N+](=O)[O-])cc3)C(=O)C2C)cc1 (configuration not stated) | – | · | · | – | – | –
CC(C)[C@@H]1NC(=O)c2cc([N+](=O)[O-])cc(I)c2NCC[C@@H](C(N)=O)NC(=O)[C@H](CO)NC1=O | – | 18 | – | – | – | ·
CCCCCCSc1ccc([C@@H]2[C@H]3C(=O)N(C)C(=O)[C@H]3[C@]3(C(=O)OC)CCCCN23)cc1OC | · | · | · | · | · | –
Cc1ccc(S(=O)(=O)N2CCOC23CCN(C(=O)C(=O)NCc2ccccc2)CC3)cc1 | · | · | · | · | · | –
COC(CNC(=O)CN1CCN(Cc2ccccc2F)C1=O)OC | – | · | · | – | – | –
Cc1cccc(OCCN2C(=O)C(=O)c3cc(C)ccc32)c1 | – | – | – | – | – | –
Cc1cc(-c2n[nH]c(=S)n2Cc2ccco2)nn1C | – | – | – | – | – | –
CCn1cc(CNCc2cn(C)nc2-c2ccc(C3CCCCC3)cc2)cn1 | – | – | – | – | – | ·
Cc1ccc2[nH]cc(C(=O)CN3CCN(C)CC3)c2c1 | – | – | – | – | – | –
C=CCn1c(NC(=O)c2ccc(C)cc2)c(C#N)sc1=N | – | – | – | – | 96.2 | –
COC(=O)c1ccc2c(=O)n(CCN3CCOCC3)c(SCC(=O)C(C)(C)C)nc2c1 | – | – | – | – | – | –
CC(=O)c1sc(N/N=C2\CC3CCC2(C)C3(C)C)nc1C (configuration not stated) | – | – | – | – | – | –
CCCCN(C(=O)COC(=O)COc1c(C)cc(C)cc1C)c1c(N)n(CCC)c(=O)[nH]c1=O | · | · | · | · | · | –
O=C1NN(c2cccc(Br)c2)C(=O)/C1=C/c1ccc(-c2cc([N+](=O)[O-])ccc2O)o1 | – | 35 | · | – | – | –
